The record followed here is the antibiotic and cytotoxicity screens of Wong et al. (2023).

Hit rate of the full screen: of about 39,000 compounds, about 3,300 (8.5%) were called active. Shown is part of a subset that was picked to be rich in actives.

In this experiment the test system is HepG2. Nature of the experiment: cytotoxicity call (relative viability < 0.9). As to conditions: 10 µM.
Regarding `Cc1noc(C)c1S(=O)(=O)Nc1ccc2c(c1)C(=O)N([C@@H](C)CO)C[C@@H](C)[C@@H](CN(C)Cc1ccc(C(=O)Nc3ccccc3N)cc1)OCCCC[C@H](C)O2`, the cytotoxicity call is “inactive”.

Consider `CC12CCC3c4ccc(O)cc4CCC3C1CCC2=O` (configuration not stated), for which the cytotoxicity call was “inactive”.

Turning to `CS(=O)(=O)Nc1ccc([N+](=O)[O-])cc1Oc1ccccc1`, the cytotoxicity call was “inactive”.

With `Cc1noc(C)c1NC(=O)N(C)C[C@@H]1Oc2c(NC(=O)Nc3cccc4ccccc34)cccc2C(=O)N([C@H](C)CO)C[C@@H]1C`, the cytotoxicity call was “inactive”.

Take `C[C@H](CO)N1C[C@H](C)[C@@H](CN(C)C(=O)Nc2ccc(C(F)(F)F)cc2)OCCCC[C@H](C)Oc2ccc(N(C)C)cc2C1=O`: the cytotoxicity call is “inactive”.

As to `C[C@@H]1CN([C@H](C)CO)C(=O)CCCn2cc(nn2)CO[C@H]1CN(C)C(=O)Nc1ccc(C(C)(C)C)cc1`, the cytotoxicity call is “inactive”.

For the compound `COc1ccc(CN(C)C[C@@H]2OCCCC[C@@H](C)Oc3ccc(NC(=O)Nc4ccc(C(F)(F)F)cc4)cc3C(=O)N([C@@H](C)CO)C[C@H]2C)cc1`, the cytotoxicity call is “active”.

Turning to `COc1ccc(NC(=O)N(C)C[C@H]2Oc3c(NC(=O)c4ccc(-c5nccs5)cc4)cccc3C(=O)N([C@@H](C)CO)C[C@@H]2C)cc1`, the cytotoxicity call was “inactive”.

`C[C@@H]1CN([C@H](C)CO)C(=O)c2cc(C#CCN(C)C)cnc2O[C@H]1CN(C)Cc1ccc2c(c1)OCO2`: the cytotoxicity call is “inactive”.

As to `COc1ccc(C#Cc2cnc3c(c2)C(=O)N([C@H](C)CO)C[C@H](C)[C@H](CN(C)S(=O)(=O)c2ccc(C#N)cc2)O3)cc1OC`, the cytotoxicity call is “inactive”.

As for `CC(=O)N1[C@@H]2c3ccc(-c4ccccc4)c(=O)n3C[C@H]1[C@H](CO)[C@H]2C(=O)NCCCN1CCOCC1`, the cytotoxicity call is “inactive”.

Take `C[C@@H]1CN([C@H](C)CO)C(=O)Cc2cc(NS(=O)(=O)c3ccc(F)cc3)ccc2O[C@H]1CN(C)S(=O)(=O)c1cccs1`: the cytotoxicity call was “inactive”.

Turning to `O=C(C[C@H]1C=C[C@@H](NC(=O)Cc2ccccn2)[C@H](CO)O1)NCCCN1CCOCC1`, the cytotoxicity call was “inactive”.

In the case of `COCC#Cc1cnc2c(c1)C(=O)N([C@H](C)CO)C[C@H](C)[C@H](CN(C)S(=O)(=O)c1ccccc1)O2`, the cytotoxicity call is “inactive”.

With `C[C@H](CO)N1C[C@H](C)[C@@H](CN(C)C(=O)Nc2ccc(C(F)(F)F)cc2)OCCCC[C@H](C)Oc2ccc(NS(=O)(=O)c3ccc(F)cc3)cc2C1=O`, the cytotoxicity call is “inactive”.

In the case of `Cc1ccc(S(=O)(=O)Nc2ccc3c(c2)C(=O)N([C@H](C)CO)C[C@H](C)[C@H](CN(C)Cc2ccc4c(c2)OCO4)OCCCC[C@H](C)O3)cc1`, the cytotoxicity call was “active”.

For the compound `C[C@@H]1CN([C@@H](C)CO)C(=O)c2cc(NC(=O)Nc3cccc4ccccc34)ccc2O[C@@H]1CN(C)Cc1ccc(-c2ccccc2)cc1`, the cytotoxicity call was “inactive”.

For the compound `C[C@@H]1CN([C@@H](C)CO)C(=O)c2cc(NC(=O)C3CCCCC3)ccc2O[C@H]1CN(C)Cc1ccc(-c2ccccc2)cc1`, the cytotoxicity call was “inactive”.

Turning to `C[C@H]1CN([C@@H](C)CO)C(=O)c2cc(NC(=O)CCCCCC(=O)Nc3ccccc3N)ccc2O[C@@H]1CN(C)Cc1ccccc1`, the cytotoxicity call was “active”.

Consider `COC(=O)C1C2CC3c4[nH]c5cc(OC)ccc5c4CCN3CC2CC(OC(=O)c2cc(OC)c(OC)c(OC)c2)C1OC` (configuration not stated), for which the cytotoxicity call was “active”.

`Cc1noc(C)c1NC(=O)Nc1ccc2c(c1)CC(=O)N([C@H](C)CO)C[C@@H](C)[C@@H](CN(C)Cc1ccc(C(=O)Nc3ccccc3N)cc1)O2`: the cytotoxicity call is “inactive”.

For `C[C@@H]1CN([C@@H](C)CO)S(=O)(=O)c2ccc(Br)cc2O[C@H]1CN(C)Cc1ccccc1F`, the cytotoxicity call is “inactive”.

For the compound `CCCCCc1ccccn1`, the cytotoxicity call is “inactive”.

As to `S=c1[nH]nc(C2CCCCC2)[nH]1`, the cytotoxicity call is “inactive”.

For the compound `COCC(=O)N(C)C[C@@H]1Oc2cc(C#C[C@H](C)O)ccc2S(=O)(=O)N([C@H](C)CO)C[C@@H]1C`, the cytotoxicity call is “inactive”.

With `C[C@H](CO)N1C[C@H](C)[C@@H](CN(C)Cc2ccc(Oc3ccccc3)cc2)Oc2ccc(NC(=O)Cc3ccccc3)cc2CC1=O`, the cytotoxicity call is “inactive”.

For the compound `C[C@H](CO)N1C[C@H](C)[C@@H](CN(C)Cc2ccccc2)Oc2ccc(NC(=O)CCCCCC(=O)Nc3ccccc3N)cc2C1=O`, the cytotoxicity call is “inactive”.

With `CC(C)(C)c1c(C(C)(C)C)c1=O`, the cytotoxicity call was “inactive”.

Regarding `O=C1C(=O)N(C[C@@H](O)COc2cccc3ccccc23)C(=O)C(=O)N1C[C@@H](O)COc1cccc2ccccc12`, the cytotoxicity call is “inactive”.

On to `CC(C)NC(=O)Nc1ccc2c(c1)C(=O)N([C@@H](C)CO)C[C@H](C)[C@@H](CN(C)C(=O)C1CCCCC1)OCCCC[C@H](C)O2`, for which the cytotoxicity call was “inactive”.

As to `COc1ccc(C#Cc2cnc3c(c2)C(=O)N([C@@H](C)CO)C[C@H](C)[C@@H](CN(C)C(=O)CN(C)C)O3)cc1`, the cytotoxicity call is “inactive”.

As to `C[C@@H]1CCCCO[C@@H](CN(C)Cc2ccc3c(c2)OCO3)[C@@H](C)CN([C@H](C)CO)C(=O)c2cc(NC(=O)c3ccccc3)ccc2O1`, the cytotoxicity call was “inactive”.

As for `COc1ccc([C@@H]([C@H](Cc2ccccc2)OC(C)=O)N2C[C@@H](NC(=O)C(Cl)(Cl)Cl)[C@@H]3[C@H]([C@@H]2Cc2ccccc2)N(C)O[C@H]3c2ccccc2)cc1`, the cytotoxicity call was “inactive”.

Turning to `CC(C)CC#Cc1cnc2c(c1)C(=O)N([C@H](C)CO)C[C@H](C)[C@H](CN(C)S(=O)(=O)c1cn(C)cn1)O2`, the cytotoxicity call was “inactive”.

As for `CN(C)C(=O)c1cccc(-c2cccc(-c3nc(C(=O)N4CCCCC4)cc4c3[C@H](CCO)N([S@@](=O)C(C)(C)C)C4)c2)c1`, the cytotoxicity call is “inactive”.

Turning to `C[C@@H]1CCCCO[C@@H](CN(C)C(=O)Nc2cccc3ccccc23)[C@@H](C)CN([C@H](C)CO)C(=O)c2cc(NS(C)(=O)=O)ccc2O1`, the cytotoxicity call was “inactive”.

On to `C[C@H](CO)N1C[C@H](C)[C@H](CN(C)Cc2cccc(C(F)(F)F)c2)Oc2ncc(/C=C/c3ccccc3)cc2C1=O`, for which the cytotoxicity call was “active”.

With `Cc1cc(C(C)(C)CC(C)(C)C)ccc1OCCOCC[N+](C)(C)Cc1ccccc1.[Cl-]`, the cytotoxicity call was “active”.

Regarding `C[C@H]1CN([C@@H](C)CO)C(=O)c2cccc(NS(=O)(=O)c3ccc(Cl)cc3)c2O[C@@H]1CN(C)Cc1ccc(Cl)c(Cl)c1`, the cytotoxicity call is “active”.

Regarding `COc1ccc(CN(C)C[C@H]2OCCCC[C@@H](C)Oc3ccc(NC(=O)Nc4ccc5c(c4)OCO5)cc3C(=O)N([C@@H](C)CO)C[C@H]2C)cc1`, the cytotoxicity call was “inactive”.

In the case of `C[C@H]1CCCCO[C@H](CN(C)S(=O)(=O)c2cccs2)[C@@H](C)CN([C@@H](C)CO)C(=O)c2cc(NC(=O)Nc3ccccc3)ccc2O1`, the cytotoxicity call is “inactive”.

As to `C[C@H]1CN([C@@H](C)CO)C(=O)c2cc(NS(=O)(=O)c3ccccc3)ccc2O[C@@H]1CN(C)S(C)(=O)=O`, the cytotoxicity call was “active”.

`C[C@H]1CCCCO[C@@H](CN(C)C(=O)Nc2ccccc2)[C@@H](C)CN([C@@H](C)CO)C(=O)c2cc(NS(=O)(=O)c3cccs3)ccc2O1`: the cytotoxicity call was “inactive”.

With `Cc1ccc(S(=O)(=O)Nc2cccc3c2O[C@H](CN(C)C(=O)Nc2cccc4ccccc24)[C@H](C)CN([C@H](C)CO)C3=O)cc1`, the cytotoxicity call was “inactive”.

Consider `C[C@@H]1CCCCO[C@@H](CN(C)Cc2ccc(C(=O)Nc3ccccc3N)cc2)[C@@H](C)CN([C@H](C)CO)C(=O)c2cc(NC(=O)Nc3ccccc3)ccc2O1`, for which the cytotoxicity call is “inactive”.

With `COc1cc(CO)cc(I)c1O[C@H]1C=C(C(=O)NCCO)C[C@@H](NC2CCCCCC2)[C@@H]1O`, the cytotoxicity call was “active”.

Take `Cc1ccc(S(=O)(=O)Nc2ccc3c(c2)C(=O)N([C@H](C)CO)C[C@@H](C)[C@H](CN(C)Cc2ccc4c(c2)OCO4)OCCCC[C@@H](C)O3)cc1`: the cytotoxicity call is “inactive”.

Turning to `Cc1cc(OCCCS(C)(=O)=O)cc(C)c1-c1cccc(COc2ccc3c(c2)OC[C@H]3CC(=O)O)c1`, the cytotoxicity call was “active”.
